According to PubChem BioAssay (NCATS):
Inconclusive results are not listed. A call without a number means that no potency is given here. Active and inactive are the calls of the source. The call rests on the fitted dose curve; in most records, active means well fitted curve in the direction sought with a large enough effect; inconclusive means small, poorly fitted or top-dose-only effect, or another doubt; inactive means no such curve, though single readings can be large; an effect the other way counts as inactive or inconclusive.

Columns and labels:
[1] = qHTS to identify inhibitors of the type 1 interferon - major histocompatibility complex class I in skeletal muscle: primary screen against the NCATS LOPAC collection (AID 1347405);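 further: human myoblasts with HiBiT tag on endogenous HLA-B stimulated by IFN-beta; lytic HiBiT luminescence reporting HLA-B protein level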; further: potency means the concentration at half of the fitted maximal effect
How it was run: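 IFN-beta-stimulated (4 ng/ml) HLA-B HiBiT knock-in myoblasts, compound-treated 24 hrs up to 46 uM final; signal via LgBiT complementation and furimazine luminescence.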

[2] = qHTS for inhibitors of adenylyl cyclases using a fission yeast platform: a pilot screen against the NCATS LOPAC library (AID 1347410)
How it was run: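 Read-out: fbp1-GFP fluorescence by laser scanning cytometry (488 nm laser), a gain of signal when AC/cAMP-PKA signalling is inhibited. Strain CHP2027 expressing AC9, GNAS and PDE4D2; compounds at up to 57 µM; 18 h, 30C.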

[3] = Validation qHTS assay for inhibitors of Activation Induced Cytidine Deaminase (AID): UDG Counterscreen signal (AID 1347427)
How it was run: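 Fluorescence at 560 nm excitation, 665 nm emission reports UDG signal after 250 mM NaOH (2x) addition and 30 min. Enzymes (AID 1 uM, UDG 2 U/mL, at 4/3x) preincubated 10 min with compound, then 4 h with 4x 250 nM DJC20/DJC23 substrate at room temperature.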

SMILES | Potency [1] | outcome [2] | Potency [3]
Nc1ncnc2c1nc(Br)n2C1OC2COP(=O)(O)O[C@@H]2C1O (stereo not given in full) | inactive | inactive | inactive
O=C(O)[C@H]1NCCC[C@H]1C(=O)O | inactive | inactive | inactive
C=CCn1c(=O)c2c(nc(-c3ccc(S(=O)(=O)O)cc3)n2C)n(C)c1=O | inactive | inactive | inactive
c1ccc(C(NCc2cccnc2)(c2ccccc2)c2ccccc2)cc1 | inactive | inactive | inactive
C#CC(N)CCC(=O)O (stereo not given) | inactive | inactive | inactive
CCCCCCCCCCC/C=C\C(C)(C)/C=C\CCCC(=O)O | inactive | inactive | inactive
Nc1nc2[nH]c(=O)cnc2c(=O)[nH]1 | inactive | inactive | inactive
C=CCN1CCc2cc(O)c(O)cc2C(c2ccccc2)C1 (stereo not given) | inactive | inactive | inactive
C[N+](C)(C)CC=O | inactive | inactive | inactive
CCCCOc1cc(CC2CNC(=O)N2)ccc1OC (stereo not given) | inactive | inactive | inactive
COc1cc(CNC(=O)CCCCCCC(C)C)ccc1O | inactive | inactive | inactive
N[C@@H](Cc1ccc(O)c(I)c1)C(=O)O | inactive | inactive | inactive
Fc1ccc(CN(C2=NCCN2)c2c(Cl)cccc2Cl)cc1 | inactive | inactive | inactive
N[C@@H](Cc1c[nH]c2ccccc12)C(=O)O | inactive | inactive | inactive
Cc1nc(N=Nc2ccc(S(=O)(=O)O)cc2S(=O)(=O)O)c(COP(=O)(O)O)c(C=O)c1O | inactive | inactive | inactive
N#C/C(=C\c1ccc(O)c(O)c1)C(=O)NCCCNC(=O)/C(C#N)=C/c1ccc(O)c(O)c1 | inactive | inactive | inactive
C=CCN1CCc2c(cc(O)c(O)c2Cl)C(c2ccccc2)C1 (stereo not given) | inactive | inactive | inactive
CC1=C(C(=O)O)N2C(=O)[C@@H](NC(=O)C(N)C3=CCC=CC3)[C@H]2SC1 (stereo not given in full) | inactive | inactive | inactive
Cc1ccccc1/C=C/C1=NCCN1 | – | inactive | –
CC(=O)N[C@@H](Cc1c[nH]c2ccccc12)C(=O)OCc1cc(C(F)(F)F)cc(C(F)(F)F)c1 | inactive | inactive | inactive
c1ccc(C(NCCNC(c2ccccc2)c2ccccc2)c2ccccc2)cc1 | inactive | inactive | inactive
Cc1nc(N=Nc2cc(S(=O)(=O)O)c3cc([N+](=O)[O-])cc(S(=O)(=O)O)c3c2)c(COP(=O)(O)O)c(C=O)c1O | 15.8 µM (active) | inactive | inactive
CCCCCCN(CCCCCC)C(=O)Cc1c(-c2ccc(F)cc2)[nH]c2ccccc12 | inactive | inactive | inactive
CCCCCC(O)CCCC(=O)O (stereo not given) | inactive | inactive | inactive
